Test results: PubChem BioAssay (NCI)
This is part of a sample that, as a whole, favours compounds with a hit. Of some 83,000 tested, about 20% had one in any assay.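 Cells were grown in 96-well plates and exposed to the test compound at a single concentration for 48 hours; results are reported as percent growth, with values below 10 considered active.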 Calls of active or inactive are those of the source.

Key:
Assay in all cases: NCI-60 one-dose screen, 48 h (100 = growth as untreated, 0 = no growth, -100 = all killed)
Conditions in all cases: 10 µM
[1] = tested on: NCI-H23 lung
[2] = tested on: NCI-H226 lung
[3] = tested on: HOP-62 NSCLC
[4] = tested on: NCI-H460 lung
[5] = tested on: NCI-H522 lung
[6] = tested on: A549/ATCC NSCLC
[7] = tested on: 786-0 renal
[8] = tested on: COLO 205 colon
[9] = tested on: HOP-92 NSCLC

Measured: growth

O=C(Nc1ccc(OCc2nnc(-c3ccc(Cl)cc3)o2)c(F)c1)Nc1ccc(Cl)c(C(F)(F)F)c1
active: [1] -5.04% | [2] -4.39% | [4] 2.73% | [5] -33.8% | [8] -76.9%
inactive: [3] 16.6% | [6] 12.8% | [7] 10.1%

COc1ccc(NC(=O)C2CC3C=CC2C3)c([N+](=O)[O-])c1 (stereo not drawn)
inactive: [1] 96% | [2] 96.1% | [3] 100% | [4] 107% | [5] 94.9% | [6] 93.8% | [7] 123% | [8] 115%

Cc1cc(Cl)ccc1Nc1nc(C(F)(F)F)ccc1C(=O)N/N=C/c1c(Cl)cccc1Cl
inactive: [1] 19%
active: [2] 7.42% | [3] -4.74% | [4] 1.31% | [5] -16.7% | [7] -63.5% | [8] -52.8%

O=C1/C(=C/c2ccc([N+](=O)[O-])s2)Oc2cc(Cl)ccc21
inactive: [1] 14.7% | [2] 81.2% | [3] 31.6% | [7] 14.3%
active: [4] 1.6% | [5] -78.2% | [6] 4.06% | [8] -28.3%

COC(=O)CC[C@@H](C)[C@H]1CC[C@H]2[C@@H]3CC[C@@H]4C[C@H](O)CC[C@]4(C)[C@H]3C[C@H](O)[C@]12C
inactive: [1] 116% | [2] 102% | [3] 109% | [4] 110% | [6] 102% | [7] 107% | [8] 101%

NC1=CC(=O)C(=O)c2cccnc21
inactive: [1] 18.7% | [2] 82.4% | [3] 80.2% | [9] 149% | [5] 59.8% | [6] 43.9% | [7] 99.7%

CC(C)N(CCOc1cccc(-c2nc3sccn3c2-c2ccnc(S(C)(=O)=O)n2)c1)C(C)C
inactive: [1] 96.1% | [2] 67.5% | [3] 103% | [4] 94.7% | [5] 82% | [6] 104% | [7] 97.3% | [8] 97.6%

COc1cc2c(Nc3ccc(-c4ccc(N)cc4)cc3)ncnc2c(OC)c1OC
inactive: [1] 70.6% | [2] 78.6% | [3] 85.9% | [4] 19.9% | [5] 48.6% | [6] 29.2% | [7] 48% | [8] 19.8%

O=C1CC(=O)N(C(=O)c2nn(-c3ccc(Cl)cc3)cc2O)N1
inactive: [1] 39.3% | [2] 43.1% | [3] 38.8% | [4] 27.4% | [6] 44.5% | [7] 50.7%
active: [5] 5.35% | [8] -13.4%

CN(C)CCN(Cc1ccccc1)c1ccc2ccccc2n1
inactive: [1] 97.6% | [2] 111% | [3] 88.4% | [4] 96.9% | [5] 96.7% | [6] 95.6% | [7] 93.9% | [8] 89.5%

O=C(N/N=C/c1c(Cl)cccc1Cl)c1ccccc1Nc1cccc(C(F)(F)F)c1
inactive: [1] 102% | [2] 99.4% | [3] 111% | [4] 88.6% | [5] 84.9% | [7] 102% | [8] 126%

c1ccc(/C(=N\Nc2ccc3ccccc3n2)c2ccccn2)cc1
inactive: [1] 21.3% | [8] 26.5%
active: [2] 3.53% | [3] 5.49% | [4] 5.49% | [5] -2.13% | [7] -35.9%

CN(C)c1ncnc2c1nnn2C1OC(CO)C(O)C1O (stereo not drawn)
active: [1] 4.79% | [5] -25.2%
inactive: [2] 39.9% | [3] 32.7% | [9] 19.6% | [6] 36.3% | [7] 17.2%

COc1ccc(-c2cc(-c3ccccc3)nc(SCCCC(=O)NO)n2)cc1
active: [1] -33.3% | [2] -8.31% | [3] -20% | [4] -10.3% | [5] -7.67% | [6] -2.46% | [7] -13.5% | [8] -22.6%

CC(C)(C)OC(=O)CN1CCc2c(sc3ncnc(N/N=C/c4cccc5ccccc45)c23)C1
inactive: [1] 40.6% | [2] 53.1% | [3] 45.5% | [4] 20.9% | [5] 32.8% | [6] 43.7% | [7] 44.1% | [8] 18.4%

COc1ccc2nc(-c3ccc(Cl)cc3)cc(-c3nnc(SC/C(=N\O)c4ccccc4)n3-c3ccccc3)c2c1
inactive: [1] 92.9% | [2] 82.5% | [3] 109% | [4] 86.9% | [5] 82.7% | [6] 63.1% | [7] 88.1% | [8] 98.7%

O=c1c(Br)ccc(Br)cc1Br
inactive: [2] 97.5% | [3] 15.2% | [4] 36.1%
active: [1] -51.8% | [7] -29.3% | [8] -70.6%
